This is an account of results in PubChem BioAssay (Tox21).

Experiment [1] is described as follows: qHTS RealTime-Glo MT Cell Viability Assay in HEK293 cells - 40 hour (AID 1224874). Also: % is scaled to controls: 0 for no effect and ±100 for the full control effect; nearly all actives have a fitted effect of over 50% in size. The settings on record: RealTime-Glo luminescence; max response: stronger effect = lower value. The method in brief:
(§1)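 Real-time viability in HEK293: signal arises when living cells convert a prosubstrate for NanoLuc in the medium, so luminescence tracks viable cell number. Compound (23 nL, DMSO) added 5 h post-seeding; kinetic reads at 0–40 h, 37 C.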

A short description of experiment [2]: A CellTox Green Cytotoxicity Assay to monitor cytotoxicity in HEK293 cells - 24 hour (AID 1224875). Also: % is scaled to controls: 0 for no effect and ±100 for the full control effect; nearly all actives have a fitted effect of over 45% in size. The note with it: CellTox Green fluorescence; series mostly up to 76.8 µM. Summed up: (§2)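 Cells (HEK293, 600/well) and dye reagent are dispensed together. After 5 h at 37 C, 23 nL compound is pinned in. Plates stay at 37 C for 40 h with fluorescence read at 0h, 8h, 16h, 24h, 32h and 40h.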

Experiment [3] in a line: A CellTox Green Cytotoxicity Assay to monitor cytotoxicity in HepG2 cells - 16 hour (AID 1224876). Also: % is scaled to controls: 0 for no effect and ±100 for the full control effect; nearly all actives have a fitted effect of over 45% in size. The note with it: CellTox Green fluorescence; series mostly up to 76.8 µM. The method in brief:
(§3)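 Cells and non-lytic dye reagent are dispensed together (600 HepG2 cells/well) and incubated 5 h before DMSO compound transfer. Kinetic fluorescence is then recorded in the same wells during 40 h at 37 C.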

Experiment [4] in a line: qHTS RealTime-Glo MT Cell Viability Assay in HepG2 cells - 32 hour (AID 1224877). Also: % is scaled to controls: 0 for no effect and ±100 for the full control effect; nearly all actives have a fitted effect of over 55% in size. The settings on record: RealTime-Glo luminescence; series mostly up to 76.8 µM. Summed up:
(§4)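 Viability was tracked continuously by NanoLuc luminescence from prosubstrate reduced by living HepG2 cells, at successive time points over 40 h of compound exposure. Cells with reagent were preincubated 5 h at 37 °C before compound addition.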

A short description of experiment [5]: A CellTox Green Cytotoxicity Assay to monitor cytotoxicity in HepG2 cells - 24 hour (AID 1224878). Also: % is scaled to controls: 0 for no effect and ±100 for the full control effect; nearly all actives have a fitted effect of over 45% in size. The note with it: CellTox Green fluorescence; series mostly up to 76.8 µM. The method in brief: as §3
The nature of experiment [6]: qHTS RealTime-Glo MT Cell Viability Assay in HEK293 cells - 0 hour (AID 1224880). Also: top concentration of the series differs between compounds; % is scaled to controls: 0 for no effect and ±100 for the full control effect; nearly all actives have a fitted effect of over 45% in size. The note with it: RealTime-Glo luminescence; series mostly up to 76.8 µM. Summed up:
as §1
For orientation: In qHTS, concentration-response curves come from the screen itself.

Experiment [7] in a line: A CellTox Green Cytotoxicity Assay to monitor cytotoxicity in HEK293 cells - 32 hour (AID 1224881). Also: % is scaled to controls: 0 for no effect and ±100 for the full control effect; nearly all actives have a fitted effect of over 40% in size. The settings on record: CellTox Green fluorescence; series mostly up to 76.8 µM. The method in brief: as §2
The nature of experiment [8]: A CellTox Green Cytotoxicity Assay to monitor cytotoxicity in HEK293 cells - 8 hour (AID 1224884). Also: % is scaled to controls: 0 for no effect and ±100 for the full control effect; nearly all actives have a fitted effect of over 35% in size. The note with it: CellTox Green fluorescence; series mostly up to 76.8 µM. Summed up:
as §2

Experiment [9] in a line: qHTS RealTime-Glo MT Cell Viability Assay in HepG2 cells - 16 hour (AID 1224885). Also: % is scaled to controls: 0 for no effect and ±100 for the full control effect; nearly all actives have a fitted effect of over 50% in size. The note with it: RealTime-Glo luminescence; series mostly up to 76.8 µM. Summed up:
as §4

Experiment [10] can be described thus: qHTS RealTime-Glo MT Cell Viability Assay in HEK293 cells - 24 hour (AID 1224886). Also: top concentration of the series differs between compounds; % is scaled to controls: 0 for no effect and ±100 for the full control effect; nearly all actives have a fitted effect of over 50% in size. The note with it: RealTime-Glo luminescence; series mostly up to 76.8 µM. The method in brief: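 Viability tracked continuously by luminescence as live cells reduce a prosubstrate for NanoLuc; HEK293 cells preincubated 5 h, compound-treated at 37 C, and read at 0, 8, 16, 24, 32 and 40 h.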

A short description of experiment [11]: qHTS RealTime-Glo MT Cell Viability Assay in HEK293 cells - 8 hour (AID 1224887). Also: top concentration of the series differs between compounds; % is scaled to controls: 0 for no effect and ±100 for the full control effect; nearly all actives have a fitted effect of over 50% in size. The note with it: RealTime-Glo luminescence; series mostly up to 76.8 µM. The method in brief:
as §1

Experiment [12] in a line: A CellTox Green Cytotoxicity Assay to monitor cytotoxicity in HEK293 cells - 16 hour (AID 1224888). Also: % is scaled to controls: 0 for no effect and ±100 for the full control effect; nearly all actives have a fitted effect of over 35% in size. The note with it: CellTox Green fluorescence; series mostly up to 76.8 µM. The method in brief:
as §2

A short description of experiment [13]: qHTS RealTime-Glo MT Cell Viability Assay in HepG2 cells - 0 hour (AID 1224889). The settings on record: RealTime-Glo luminescence; series mostly up to 76.8 µM. The method in brief: as §4
Experiment [14] is described as follows: A CellTox Green Cytotoxicity Assay to monitor cytotoxicity in HepG2 cells - 8 hour (AID 1224890). The note with it: CellTox Green fluorescence; series mostly up to 76.8 µM. Summed up: as §3
Experiment [15] in a line: qHTS assay to identify small molecule antagonists of the estrogen receptor alpha (ER-alpha) signaling pathway using the BG1 cell line in the presence of 0.1 nM 17-beta-estradiol - cell viability counter screen (AID 1259241). Also: % is scaled to controls: 0 for no effect and ±100 for the full control effect; nearly all actives have a fitted effect of over 40% in size. The note with it: VM7Luc4E2 (BG1) viability, CellTiter-Fluor protease, 22 h, 0.1 nM estradiol agonist added; series mostly up to 92.4 µM. The method in brief: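 In this screen, hormone-deprived VM7Luc4E2 cells were seeded at 4,000 per well, dosed with compound and 0.1 nM estradiol final, and incubated 22 hr at 37C and 5% CO2; fluorogenic live-cell protease signal reported viability.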

A short description of experiment [16]: qHTS assay to identify small molecule antagonists of the androgen receptor (AR) signaling pathway using the MDA cell line in the presence of 0.5 nM R1881 - cell viability counter screen (AID 1259242). The settings on record: MDA-kb2 viability, CellTiter-Fluor protease fluorescence, 16 h; series mostly up to 92.4 µM. Summed up: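 Steps: plate MDA-kb2 cells, rest 5 hr at 37C without CO2; pin in compounds in DMSO; add R1881 to 0.5 nM final; incubate 16 hr; add CellTiter-Fluor, 30 min; read fluorescence.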

Experiment [17] is described as follows: A CellTox Green Cytotoxicity Assay to monitor cytotoxicity in HepG2 cells - 40 hour (AID 1224879). Also: % is scaled to controls: 0 for no effect and ±100 for the full control effect; nearly all actives have a fitted effect of over 40% in size. The note with it: CellTox Green fluorescence; series mostly up to 76.8 µM. Summed up: as §3
Experiment [18] can be described thus: A CellTox Green Cytotoxicity Assay to monitor cytotoxicity in HepG2 cells - 32 hour (AID 1224883). The note with it: CellTox Green fluorescence; series mostly up to 76.8 µM. The method in brief:
as §3

Experiment [19] is described as follows: A CellTox Green Cytotoxicity Assay to monitor cytotoxicity in HepG2 cells - 0 hour (AID 1224882). Also: % is scaled to controls: 0 for no effect and ±100 for the full control effect; nearly all actives have a fitted effect of over 35% in size. The settings on record: CellTox Green fluorescence; series mostly up to 76.8 µM. The method in brief: as §3
The target in experiment [20] is Androgen receptor (Homo sapiens) (UniProt P10275). The experiment can be described thus: qHTS assay to identify small molecule antagonists of the androgen receptor (AR) signaling pathway using the MDA cell line in the presence of 0.5 nM R1881 (AID 1259243). The note with it: MDA-kb2 MMTV-luciferase, R1881 0.5 nM, 16 h; series mostly up to 92.4 µM. Summed up: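 Stably transfected MDA-kb2 cells express luciferase from an MMTV promoter bearing both AR and GR response elements. Compounds plus 0.5 nM R1881 (final) were incubated 16 hr at 37C without CO2, then luminescence measured.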
Sequence of Androgen receptor (Homo sapiens) (P10275 whole entry, looked up): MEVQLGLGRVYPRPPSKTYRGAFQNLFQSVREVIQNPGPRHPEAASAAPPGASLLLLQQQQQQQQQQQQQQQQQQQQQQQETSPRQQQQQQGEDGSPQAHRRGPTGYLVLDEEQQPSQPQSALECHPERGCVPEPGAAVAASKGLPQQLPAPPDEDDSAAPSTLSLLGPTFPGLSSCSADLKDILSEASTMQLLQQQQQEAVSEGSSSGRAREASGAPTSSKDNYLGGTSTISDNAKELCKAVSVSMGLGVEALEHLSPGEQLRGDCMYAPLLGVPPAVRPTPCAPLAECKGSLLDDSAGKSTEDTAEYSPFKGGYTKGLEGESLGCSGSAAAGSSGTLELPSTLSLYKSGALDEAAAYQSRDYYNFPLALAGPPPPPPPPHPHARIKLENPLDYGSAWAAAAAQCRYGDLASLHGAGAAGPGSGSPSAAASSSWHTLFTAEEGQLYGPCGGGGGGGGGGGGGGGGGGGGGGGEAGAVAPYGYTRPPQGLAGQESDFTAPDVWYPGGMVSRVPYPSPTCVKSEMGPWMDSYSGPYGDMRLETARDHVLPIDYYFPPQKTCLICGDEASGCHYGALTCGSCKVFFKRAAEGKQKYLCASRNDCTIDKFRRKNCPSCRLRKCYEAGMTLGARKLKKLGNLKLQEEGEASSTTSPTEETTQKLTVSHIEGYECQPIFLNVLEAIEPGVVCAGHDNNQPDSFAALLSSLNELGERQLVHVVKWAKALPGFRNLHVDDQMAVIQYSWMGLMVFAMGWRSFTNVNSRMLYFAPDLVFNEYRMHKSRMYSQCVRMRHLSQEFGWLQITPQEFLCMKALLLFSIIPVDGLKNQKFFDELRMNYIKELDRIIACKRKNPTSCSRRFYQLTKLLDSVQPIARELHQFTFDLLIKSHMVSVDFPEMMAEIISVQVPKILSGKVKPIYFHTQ

“And” between values parts separate entries of the source, which are not always exact repeats. Equal values may be shown once. Values without a mark were called inactive. Records with an inconclusive call do not appear. The source made the active and inactive calls. Calls follow the shape of the dose curve; as a rule, active = well fitted curve in the direction sought with a large enough effect in the repeat runs; inconclusive = weak or mixed curves; inactive = no such curve, though single readings can be large; an effect the other way counts as inactive or inconclusive.

On to `c1ccc2c(c1)oc1ccccc12`, for which the max response in experiment [1] was -5.88% and -12.6%. Further, the Potency result in [2], in [3], in experiment [5], in [7], in experiment [8] and in experiment [10] was “inactive” throughout. For the same compound, the Potency result in [12], in experiment [14] and in [15] was “inactive” each time. Also, the compound was classed as inactive in experiment [4], in experiment [6], in [9], in experiment [11], in [13] and in experiment [16].

As for `Cc1cc(-c2cc(C)c(N)c(C)c2)cc(C)c1N`, the max response in experiment [1] is -25.8% and -12.6%. The Potency result in experiment [2], in experiment [3], in experiment [5], in experiment [17], in experiment [7] and in experiment [18] was “inactive” each time. The Potency entry in experiment [8], in experiment [10], in experiment [12], in [14] and in experiment [15] was “inactive” throughout. Besides, the call in experiment [4], in experiment [6], in [9], in experiment [11], in experiment [13] and in experiment [16] was inactive.

Regarding `CC1OC(C)OC(C)O1` (centres undefined), in [1], the max response was 8.31% and 5.6%. Besides, the Potency entry in experiment [2], in [5], in [17], in [7], in experiment [19] and in [18] was “inactive” throughout. The Potency entry in [8], in experiment [10], in [12], in [14] and in [15] was “inactive” in each case. For the same compound, the compound was called inactive in experiment [4], in [6], in experiment [9], in experiment [11], in experiment [13] and in experiment [16].

For `ClCCBr`, the max response in [1] is -0.15% and 0.955%. For the same compound, the Potency result in experiment [2], in [5], in experiment [17], in [7], in experiment [18] and in experiment [8] was “inactive” in each case. The Potency entry in experiment [10], in [12], in experiment [14] and in experiment [15] was “inactive” in each case. The call in experiment [4], in [6], in experiment [9], in experiment [11] and in [13] was inactive.

`O=C(NC(=O)c1c(F)cccc1F)Nc1cc(Cl)c(OC(F)(F)C(F)C(F)(F)F)cc1Cl` (centres undefined): the max response in experiment [1] was -33.5%. Further, the Potency result in experiment [2], in experiment [5], in experiment [17], in experiment [7], in experiment [19] and in [18] was “inactive” each time. In addition, the Potency result in [8], in [10], in experiment [12], in experiment [14] and in [15] was “inactive” in each case. The result in experiment [4], in [6], in [9], in experiment [11], in [13] and in [16] was inactive. For the same compound, the Potency in [20] was 19.3 µM (active) and 26.6 µM (active).

Consider `C[C@]12CC[C@H]3[C@@H](CC[C@@]45O[C@@H]4C(O)=C(C#N)C[C@]35C)[C@@H]1CC[C@@H]2O`, for which, in experiment [1], the max response was 27.1% and 19.8%. Also, the Potency entry in experiment [2], in experiment [5], in experiment [17], in experiment [7], in [18] and in experiment [8] was “inactive” each time. In addition, the Potency result in experiment [10], in experiment [12], in experiment [14] and in experiment [15] was “inactive” each time. Moreover, the call in experiment [4], in experiment [6], in experiment [9], in [11], in experiment [13] and in experiment [16] was inactive.
